Reference: PubChem BioAssay (NCI)
About 79,000 compounds went through this panel and 15% of them were active in at least one assay; those are over-represented in the sample as a whole. The source made the active and inactive calls. Cut-off read from the data, not from the text of the source: active = growth inhibition above about 70%; inactive = the rest.

How the values were obtained:
[1] = NCI Yeast Anticancer Drug Screen. Data for the rad52 strain (AID 147);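 note: 0% = growth of vehicle-treated control cultures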; settings: S. cerevisiae rad52 mutant growth inhibition, stronger effect = higher value
How it was run: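 Yeast strain carrying a DNA damage repair alteration was exposed to test compounds. Growth inhibition was measured relative to vehicle-treated controls.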

[2] = NCI Yeast Anticancer Drug Screen. Data for the wt1 strain (AID 149);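 note: 0% = growth of vehicle-treated wt1 cultures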; settings: S. cerevisiae wt1 strain (SPY 50644) growth inhibition, stronger effect = higher value
How it was run: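 wt1 strain grown with compound or vehicle; inhibition taken from the growth difference.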

[3] = NCI Yeast Anticancer Drug Screen. Data for the rad50EPP+ strain (AID 151);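 note: 0% = growth of vehicle-treated control cultures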; settings: S. cerevisiae rad50 mutant strain, stronger effect = higher value
How it was run: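 Yeast strain carrying rad50 alteration (rad50EPP+) exposed to compounds; growth inhibition measured relative to vehicle-treated controls.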

[4] = NCI Yeast Anticancer Drug Screen. Data for the mgt1 strain (AID 153); settings: S. cerevisiae mgt1 mutant growth inhibition, stronger effect = higher value
How it was run: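 Yeast mgt1 strain (DNA repair/cell-cycle alteration panel) exposed to compounds; growth inhibition measured relative to vehicle-treated controls.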

[5] = NCI Yeast Anticancer Drug Screen. Data for the rad50 strain (AID 155);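 note: 0% = growth of vehicle-only cultures of the same strain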; settings: S. cerevisiae rad50 strain growth inhibition, stronger effect = higher value
How it was run: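 DNA repair mutant yeast, compound exposure, growth read-out; inhibition is taken relative to vehicle.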

[6] = NCI Yeast Anticancer Drug Screen. Data for the mec2-1 strain (AID 157); settings: S. cerevisiae mec2-1 strain, stronger effect = higher value
How it was run: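 mec2-1 yeast strain, carrying an alteration in DNA damage repair or cell cycle control, was exposed to compounds; growth inhibition was measured relative to vehicle-treated controls.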

[7] = NCI Yeast Anticancer Drug Screen. Data for the rad14 strain (AID 159);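 note: 0% = growth of vehicle-treated control cultures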; settings: S. cerevisiae rad14 strain growth inhibition, stronger effect = higher value
How it was run: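 DNA repair-defective yeast, compound-exposed; % growth inhibition derived by comparison with vehicle-treated controls.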

[8] = NCI Yeast Anticancer Drug Screen. Data for the sgs1 mgt1 strain (AID 161);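 note: 0% = growth of cultures given vehicle only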; settings: S. cerevisiae sgs1 mgt1 strain, stronger effect = higher value
How it was run: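 Percent growth inhibition was derived by comparing compound-exposed mutant yeast with vehicle-exposed cultures. The strain carries alterations in DNA damage repair.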

[9] = NCI Yeast Anticancer Drug Screen. Data for the CLN2oe strain (AID 163);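 note: 0% = growth of vehicle-only control cultures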; settings: S. cerevisiae CLN2oe strain, stronger effect = higher value
How it was run: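 Yeast cells carrying a defined cell-cycle control alteration were exposed to test compounds. Growth inhibition was scored against vehicle-treated control cultures.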

[10] = NCI Yeast Anticancer Drug Screen. Data for the cln2 rad14 strain (AID 165);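 note: 0% = growth equal to vehicle treated cultures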; settings: S. cerevisiae cln2 rad14 strain, stronger effect = higher value
How it was run: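 Yeast carrying cln2 and rad14 alterations (cell cycle control and DNA damage repair) were exposed to compounds. Growth inhibition was measured against vehicle-treated controls.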

[11] = NCI Yeast Anticancer Drug Screen. Data for the bub3 strain (AID 167); settings: S. cerevisiae bub3 mutant strain, stronger effect = higher value
How it was run: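 In this screen, a yeast mutant lacking normal mitotic checkpoint function is challenged with compound. Relative growth versus vehicle gives the inhibition value.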

[12] = NCI Yeast Anticancer Drug Screen. Data for the wt2 strain (AID 169);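 note: 0% = growth of vehicle-treated yeast cultures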; settings: S. cerevisiae wt2 strain growth inhibition, stronger effect = higher value
How it was run: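 Yeast cells were exposed to test compounds, and growth inhibition was measured relative to vehicle-treated controls.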

[13] = NCI Yeast Anticancer Drug Screen. Data for the mlh1 strain (AID 171);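 note: 0% = growth of vehicle-treated control cultures of the same strain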; settings: S. cerevisiae mlh1 strain growth inhibition, stronger effect = higher value
How it was run: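 Yeast carrying a defined genetic alteration in DNA damage repair or cell cycle control were exposed to test compounds. Growth inhibition was measured relative to vehicle-treated controls.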

[14] = NCI Yeast Anticancer Drug Screen. Data for the sgs1 strain (AID 173);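 note: 0% = growth of vehicle-only control cultures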; settings: S. cerevisiae sgs1 mutant, stronger effect = higher value
How it was run: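 Yeast mutant strains carrying defined defects in DNA damage repair or cell cycle control were exposed to test compounds. Growth inhibition was scored against vehicle-treated controls.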

[15] = NCI Yeast Anticancer Drug Screen. Data for the mlh1 rad18 strain (AID 175); settings: S. cerevisiae mlh1 rad18 strain growth inhibition, stronger effect = higher value
How it was run: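 Growth inhibition of the yeast strain was measured after compound exposure and expressed relative to vehicle-treated controls. The strain carries defined defects in DNA damage repair.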

[16] = NCI Yeast Anticancer Drug Screen. Data for the rad18 strain (AID 177); settings: S. cerevisiae rad18 mutant growth inhibition, stronger effect = higher value
How it was run: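 Yeast carrying a defined DNA damage repair alteration were exposed to compounds. Growth inhibition was expressed relative to vehicle-treated controls.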

[17] = at 5.0 µM (retest, dose inferred, filed as 0.5)
[18] = at 50.0 µM (retest, dose inferred, filed as 5.0)

Measured: growth inhibition

O=[N+]([O-])/C=C/c1cc2ccc3ccccc3c2[nH]1
inactive: [1]; at 1.2 µM 27% | [1]; at 3.7 µM 66% | [2]; at 1.2 µM 9% | [2]; at 3.7 µM 19% | [2]; at 11.0 µM 41% | [4]; at 1.2 µM 15% | [4]; at 3.7 µM 55% | [5]; at 1.2 µM 39% | [5]; [17] 63% | [6]; at 1.2 µM 20% | [6]; at 3.7 µM 33% | [6]; [17] 55% | [6]; at 11.0 µM 63% | [7]; at 1.2 µM 11% | [7]; at 3.7 µM 27% | [7]; at 11.0 µM 62% | [9]; at 1.2 µM 0% | [9]; at 3.7 µM 12% | [9]; at 11.0 µM 31% | [9]; at 33.0 µM 63% | [10]; [17] -6% | [11]; at 1.2 µM 12% | [11]; at 3.7 µM 28% | [11]; [17] 50% | [11]; at 11.0 µM 58% | [12]; at 1.2 µM 26% | [12]; at 3.7 µM 57% | [13]; at 1.2 µM 25% | [13]; at 3.7 µM 50% | [14]; at 1.2 µM 39% | [16]; at 1.2 µM 61%
active: [1]; at 11.0 µM 83% | [1]; at 33.0 µM 88% | [1]; at 100.0 µM 88% | [2]; at 33.0 µM 79% | [2]; at 100.0 µM 93% | [3]; at 1.2 µM 91% | [3]; at 3.7 µM 94% | [3]; at 11.0 µM 94% | [3]; at 33.0 µM 93% | [3]; at 100.0 µM 87% | [4]; at 11.0 µM 81% | [4]; at 33.0 µM 95% | [4]; at 100.0 µM 93% | [5]; at 3.7 µM 70% | [5]; at 11.0 µM 78% | [5]; at 33.0 µM 83% | [5]; [18] 96% | [5]; at 50.0 µM 95.8% | [5]; at 100.0 µM 82% | [6]; at 33.0 µM 88% | [6]; [18] 98% | [6]; at 50.0 µM 98.8% | [6]; at 100.0 µM 93% | [7]; at 33.0 µM 88% | [7]; at 100.0 µM 91% | [8]; [17] 88% | [8]; [18] 97% | [8]; at 50.0 µM 98.7% | [9]; at 100.0 µM 87% | [10]; [18] 83% | [10]; at 50.0 µM 97.2% | [11]; at 33.0 µM 86% | [11]; [18] 96% | [11]; at 50.0 µM 98.8% | [11]; at 100.0 µM 91% | [12]; at 11.0 µM 87% | [12]; at 33.0 µM 95% | [12]; at 100.0 µM 93% | [13]; at 11.0 µM 83% | [13]; at 33.0 µM 93% | [13]; at 100.0 µM 93% | [14]; at 3.7 µM 72% | [14]; at 11.0 µM 89% | [14]; at 33.0 µM 94% | [14]; at 100.0 µM 92% | [15]; [17] 84% | [15]; [18] 94% | [15]; at 50.0 µM 98% | [16]; at 3.7 µM 86% | [16]; at 11.0 µM 90% | [16]; at 33.0 µM 92% | [16]; at 100.0 µM 87%

CCC(/C=C/c1ccccc1)=N\Nc1ccc(Cl)cc1
inactive: [1]; at 1.2 µM -1% | [1]; at 3.7 µM 2% | [1]; at 11.0 µM -1% | [2]; at 1.2 µM 0% | [2]; at 3.7 µM -2% | [2]; at 11.0 µM -6% | [2]; at 33.0 µM 48% | [3]; at 1.2 µM 4% | [3]; at 3.7 µM 9% | [3]; at 11.0 µM 19% | [3]; at 33.0 µM 17% | [3]; at 100.0 µM 19% | [4]; at 1.2 µM -4% | [4]; at 3.7 µM 4% | [4]; at 11.0 µM 7% | [4]; at 33.0 µM 5% | [4]; at 100.0 µM 50% | [5]; at 1.2 µM 3% | [5]; at 3.7 µM 9% | [5]; [17] 2% | [5]; at 11.0 µM 12% | [6]; at 1.2 µM 0% | [6]; at 3.7 µM 5% | [6]; [17] -3% | [6]; at 11.0 µM 9% | [6]; at 33.0 µM 6% | [6]; at 100.0 µM 52% | [7]; at 1.2 µM 0% | [7]; at 3.7 µM 0% | [7]; at 11.0 µM 3% | [7]; at 33.0 µM 0% | [8]; [17] 2% | [9]; at 1.2 µM -1% | [9]; at 3.7 µM 1% | [9]; at 11.0 µM 8% | [9]; at 33.0 µM 8% | [9]; at 100.0 µM 48% | [10]; [17] 5% | [10]; [18] 38% | [11]; at 1.2 µM -2% | [11]; at 3.7 µM 2% | [11]; [17] 3% | [11]; at 11.0 µM 5% | [11]; at 33.0 µM 32% | [11]; at 100.0 µM 51% | [12]; at 1.2 µM -4% | [12]; at 3.7 µM -9% | [12]; at 11.0 µM -4% | [13]; at 1.2 µM -2% | [13]; at 3.7 µM 4% | [13]; at 11.0 µM 4% | [13]; at 33.0 µM 2% | [13]; at 100.0 µM 52% | [14]; at 1.2 µM -3% | [14]; at 3.7 µM -4% | [14]; at 11.0 µM -1% | [15]; [17] 7% | [16]; at 1.2 µM -3% | [16]; at 3.7 µM 1% | [16]; at 11.0 µM 3%
active: [1]; at 33.0 µM 86% | [1]; at 100.0 µM 93% | [2]; at 100.0 µM 93% | [5]; at 33.0 µM 77% | [5]; [18] 83% | [5]; at 50.0 µM 97.6% | [5]; at 100.0 µM 93% | [6]; [18] 80% | [6]; at 50.0 µM 85.5% | [7]; at 100.0 µM 76% | [8]; [18] 81% | [8]; at 50.0 µM 86.5% | [10]; at 50.0 µM 89.5% | [11]; [18] 86% | [11]; at 50.0 µM 97.8% | [12]; at 33.0 µM 80% | [12]; at 100.0 µM 94% | [14]; at 33.0 µM 77% | [14]; at 100.0 µM 95% | [15]; [18] 91% | [15]; at 50.0 µM 96% | [16]; at 33.0 µM 79% | [16]; at 100.0 µM 95%
